Bioassay records: PubChem BioAssay, several laboratories
Rows were chosen to be rich in hits. Some 4.6% of all compounds tested hit in one or more screens of this group.
PfHsp90 yeast 2: growth inhibition of PfHsp90-expressing yeast, primary screen, antimalarial PfHsp90 inhibitor project, S. cerevisiae, BacTiter-Glo luminescence, single point, set 2; BacTiter-Glo ATP, 48 h; yeast lacking PDR1 and PDR3 efflux regulators; inhibition, % at 9.4 µM; 0.32% of 310,000 active;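 active = every replicate shows inhibition above about 80%, whatever the replicate mean, limit read from the data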;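 also: 0% = DMSO neutral controls and 100% = 20 µM radicicol positive controls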
tim23-1 inh: growth inhibitors of tim23-1 mutant yeast, primary screen, luminescence, uHTS; S. cerevisiae tim23-1 growth, BacTiter-Glo luminescence, 24 h; inhibition, % at 20 µM; 1.3% of 330,000 active;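 active = growth inhibition of the mutant yeast at or above 50%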;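 also: temperature-sensitive mutant grown at 25 °C; plate controls were DMSO-treated mutant yeast for no effect and medium wells lacking yeast for full effect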
tim10-1 inh: growth inhibitors of tim10-1 mutant yeast, primary screen, luminescence, uHTS. S. cerevisiae tim10-1 ts strain growth, BacTiter-Glo, 24 h. inhibition, % at 20 µM. 2.2% of 330,000 active. AID 463190, 2010;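 active = inhibition of at least 40%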;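 also: mutant grown at 25 °C; 0% = DMSO wells with yeast and 100% = wells holding no yeast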
NALP3 yeast inh: NALP3 inflammasome inhibitors in reconstituted yeast, primary screen, luminescence, uHTS | Yeast reconstituted NLRP3/ASC/caspase-1, beta-gal luminescence, 24 h | inhibition, % at 10 µM | 0.39% of 330,000 active | AID 2825, 2010;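 active = inhibition of 50% or more; inactive = inhibition below 50%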;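 also: plate controls were induced DMSO wells for no effect and uninduced yeast grown without galactose for full effect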
TIM10 inh: growth inhibitors of isogenic TIM10 control yeast, primary screen, counter-screen for tim10-1 yeast inhibitor project, luminescence, uHTS; inhibition, % at 10 µM; S. cerevisiae TIM10 strain growth, BacTiter-Glo luminescence, 24 h; AID 463195, 2010; 1.4% of 330,000 active;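 active = inhibition of 40% or more at the single tested concentration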;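 also: wild-type TIM10 isogenic control strain grown at permissive 25 °C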
SKKanGAS inh: S. pyogenes SKKanGAS growth inhibitors in kanamycin, primary screen, streptokinase expression inhibitor project, SKKanGAS strain, BacTiter-Glo luminescence | 6 h | inhibition, % at 7.5 µM | 1.3% of 300,000 active | AID 1662, 2009;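 active = mean replicate score, as percent of positive control median, at least 50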;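 also: strain carries kanamycin resistance gene driven by streptokinase promoter and grows in 40 µg/ml kanamycin; loss of luminescence reflects streptokinase promoter inhibition or plain growth inhibition; 0% = median of DMSO wells and 100% = positive control at its reference dose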
tim10-1 confirm: growth inhibitors of tim10-1 mutant yeast, confirmation, single concentration, luminescence, S. cerevisiae; shares compounds with tim10-1 inh; S. cerevisiae tim10-1 ts strain growth, BacTiter-Glo, 24 h; inhibition, % at 20 µM; 56% of 7,400 active; AID 463213, 2010;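 active = inhibition of yeast growth at or above a set limit in either of two repeat tests at 20 µM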;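 also: tim10-1 mutant grown at permissive 25 °C to find synthetic lethal compounds; 0% = DMSO yeast wells and 100% = medium wells without yeast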
Numbers without * were called inactive; . = no result given.

SMILES | PfHsp90 yeast 2 | tim23-1 inh | tim10-1 inh | NALP3 yeast inh | TIM10 inh | SKKanGAS inh | tim10-1 confirm
O=c1c2ccccc2nc2c3ccccc3c(NCCO)nn12 | 11 | 36 | 42* | 6 | 32 | 9 | 33*
COCCNC(=O)/C(C#N)=C/C(C)=C/c1ccccc1 | 5 | 42 | 53* | 2 | 17 | 0 | 42*
Cc1ccc(/C=c2/sc3nnc(-c4ccccc4Cl)n3c2=O)o1 | 5 | 42 | 45* | 12 | 33 | -2 | 38*
CCCCc1ccc(C2C(C#N)=C(N)SC(N)=C2C#N)s1 | . | 33 | 50* | 14 | 12 | . | 34*
Cc1ccc(S(=O)(=O)/N=C(/NC(=S)Nc2cccc(C)c2)c2ccccc2)cc1 | -8 | 14 | 38 | 14 | 18 | 15 | .
C/C(CC(=O)Nc1ccc(N(C)C)cc1)=N\NC(=O)c1ccc(C(C)(C)C)cc1 | 10 | 38 | 53* | 16 | 21 | 10 | 33*
Cc1ccc(C)c(S(=O)(=O)N2CCN(C(=O)C3CCN(c4ncnc5sc(C)c(C)c45)CC3)CC2)c1 | . | 41 | 47* | 8 | -70 | 22 | 28
S=c1[nH]nc(-c2ccccn2)n1/N=C/c1cccc2ccccc12 | 7 | 39 | 41* | 15 | 32 | 0 | 11
CC(=O)N1c2ccc(S(=O)(=O)N(C)CC(=O)NC(C)c3ccccc3)cc2CC1C (configuration not stated) | 1 | 5 | 2 | -8 | 0 | -4 | .
O=C(Oc1ccc(Br)cc1C(=S)N1CCCC1)c1ccccc1Cl | 6 | 31 | 22 | -6 | 26 | 9 | .
COc1ccccc1C(=O)Nc1ccc(OCC(=O)N2CCCCC2C)cc1 (configuration not stated) | 2 | 20 | 10 | 14 | 7 | . | .
COc1ccc2c(c1)C1C=CCC1C(c1cc3c(cc1Br)OCO3)N2 (configuration not stated) | . | 28 | 51* | 9 | 29 | 3 | 38*
CN(C)S(=O)(=O)c1cccc(NC(=O)CN2C(=O)NC(CCc3ccccc3)C2=O)c1 (configuration not stated) | 31 | 17 | 0 | 16 | 11 | -6 | .
COc1ccccc1OCC(=O)Nc1ccc(S(=O)(=O)N2CCCCCC2)cc1 | -23 | 31 | 31 | 4 | 31 | 1 | .
O=C(Nc1cccc2ccccc12)N1N=CCC1c1ccccc1 (configuration not stated) | . | 42 | 44* | 9 | 23 | 1 | 29
CCCn1c(-c2cccs2)nc2ccccc21 | 2 | 38 | 41* | 14 | 15 | 1 | 0
COc1cccc(NC(=O)NCc2c(-c3ccccc3)noc2C)c1 | 11 | 16 | 16 | 16 | 23 | -4 | .
COc1ccc(C2=NS(=O)(=O)N(C)C(C(=O)NCc3cccs3)=C2)cc1OC | -34 | -12 | -12 | 2 | -7 | -2 | .
COc1ccc(OC)c(S(=O)(=O)n2nnc3cc(Cl)ccc32)c1 | -3 | 10 | 19 | 17 | 0 | -3 | .
O=c1[nH]cnc2onc(-c3ccc(F)cc3)c12 | 22 | -3 | -2 | 6 | -6 | 2 | .
O=C(NCc1ccccc1)c1nc(S(=O)(=O)Cc2ccccc2)ncc1Cl | -21 | 42 | 52* | 7 | 31 | -9 | 9
O=C1CC(Sc2nnnn2-c2ccccc2)C(=O)N1c1cccc(Cl)c1 (configuration not stated) | -6 | 41 | 49* | 4 | 38 | 0 | 47*
O=C(CCCN1C(=O)/C(=C/c2ccco2)SC1=S)Nc1ccccc1C(=O)O | -98 | 12 | 8 | 14 | 10 | 1 | .
CCC(=O)N1CCc2cc(S(=O)(=O)NC(C(=O)NC3CCCc4ccccc43)C(C)C)ccc21 (configuration not stated) | -1 | 13 | 8 | 9 | 20 | 5 | .
